Reference: PubChem BioAssay (NCI)
About 83,000 compounds went through this panel and 20% of them were active in at least one assay; those are over-represented in the sample as a whole.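 Values shown are percent growth following 48 h exposure of cells in 96-well plates to a single concentration of compound; below 10 was considered active.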 Values without a mark were called inactive. Active and inactive are the calls of the source.

Columns and labels:
Experiment in all cases: NCI-60 one-dose screen, 48 h (100 = growth as untreated, 0 = no growth, -100 = all killed)
Conditions in all cases: 10 µM unless noted
HCT-15 colon = test system: HCT-15 colon
HT29 colon = test system: HT29 colon
SNB-75 CNS = test system: SNB-75 CNS
SNB-19 CNS = test system: SNB-19 CNS
U251 CNS = test system: U251 CNS
PC-3 prostate = test system: PC-3 prostate
SK-MEL-5 melanoma = test system: SK-MEL-5 melanoma
UACC-62 melanoma = test system: UACC-62 melanoma
LOX IMVI melanoma = test system: LOX IMVI melanoma
SK-MEL-28 melanoma = test system: SK-MEL-28 melanoma
SN12C renal = test system: SN12C renal
UO-31 renal = test system: UO-31 renal
TK-10 renal = test system: TK-10 renal
ACHN renal = test system: ACHN renal
CAKI-1 renal = test system: CAKI-1 renal
CCRF-CEM leukemia = test system: CCRF-CEM leukemia
MOLT-4 leukemia = test system: MOLT-4 leukemia
SK-MEL-2 melanoma = test system: SK-MEL-2 melanoma
EKVX NSCLC = test system: EKVX NSCLC
A498 renal = test system: A498 renal

`C[C@@H]1C[C@H]2C(=O)O[C@@H](C)C(NC(=O)[C@H](Cc3cc(F)cc(F)c3)NC(=O)Nc3ccc(C4CC4)cc3F)C(=O)N3CCC[C@H]3C(=O)N3CCCC[C@H]3C(=O)N[C@@H](CO)C(=O)N2C1` (stereo partly drawn) showed a growth (HCT-15 colon) of 14.1%, a growth (HT29 colon) of 25.4% and a growth (SNB-75 CNS) of 31.5%. It also gave a growth (SNB-19 CNS) of 27.9%, a growth (U251 CNS) of 29.8% and a growth (PC-3 prostate) of 11.5%. For the same compound, the growth (SK-MEL-5 melanoma) was -15.9% (active), the growth (UACC-62 melanoma) was 21.3% and the growth (LOX IMVI melanoma) was 30.4%. It also gave a growth (SK-MEL-28 melanoma) of 41.1%, a growth (SN12C renal) of 18.7% and a growth (UO-31 renal) of 25.8%. For the same compound, the growth (TK-10 renal) was 52.6%, the growth (ACHN renal) was 28.6% and the growth (CAKI-1 renal) was 18.6%. The growth (CCRF-CEM leukemia) was 31.2% and the growth (MOLT-4 leukemia) was 39.7%.

With `Cn1cc(CNc2nc3ccc(OC/C(=C/F)CN)cc3o2)ccc1=O` the growth (HCT-15 colon) was 103%, the growth (HT29 colon) was 111% and the growth (SNB-75 CNS) was 110%. The growth (SNB-19 CNS) was 98%, the growth (U251 CNS) was 106% and the growth (PC-3 prostate) was 107%. The growth (SK-MEL-5 melanoma) was 104%, the growth (UACC-62 melanoma) was 95.1% and the growth (LOX IMVI melanoma) was 98.2%. The growth (SK-MEL-2 melanoma) was 114%, the growth (EKVX NSCLC) was 98.4% and the growth (SN12C renal) was 99.8%. It also gave a growth (UO-31 renal) of 93.1%, a growth (TK-10 renal) of 107% and a growth (ACHN renal) of 105%. It also gave a growth (CAKI-1 renal) of 91%, a growth (A498 renal) of 102% and a growth (CCRF-CEM leukemia) of 107%. For the same compound, the growth (MOLT-4 leukemia) was 104%.

For `COc1ccc(-c2nc3cc(Cl)c(Cl)cc3n2CC(=O)N=Nc2c(O)[nH]c3ccc(OC)cc23)cc1`, the growth (HCT-15 colon) was 43.7%, the growth (HT29 colon) was 55.2% and the growth (SNB-75 CNS) was 65.3%. The growth (SNB-19 CNS) was 80%, the growth (U251 CNS) was 77.8% and the growth (PC-3 prostate) was 63.8%. The growth (SK-MEL-5 melanoma) was 61.2%, the growth (UACC-62 melanoma) was 53.4% and the growth (LOX IMVI melanoma) was 7.13% (active). For the same compound, the growth (SK-MEL-28 melanoma) was 48.6%, the growth (EKVX NSCLC) was 62.9% and the growth (SN12C renal) was 49.7%. It also gave a growth (UO-31 renal) of 69.9%, a growth (TK-10 renal) of 97.3% and a growth (ACHN renal) of 43.5%. The growth (CAKI-1 renal) was 59.4%, the growth (CCRF-CEM leukemia) was 61.6% and the growth (MOLT-4 leukemia) was 78.7%.

In the case of `Nc1nc(-c2cccc([N+](=O)[O-])c2)c(N=Nc2ccc([N+](=O)[O-])cc2Cl)s1`, the growth (HCT-15 colon) is reported as 3.38% (active), the growth (HT29 colon) is reported as 10.7% and the growth (SNB-75 CNS) is reported as -1.14% (active). The growth (SNB-19 CNS) was 17%, the growth (U251 CNS) was 10.3% and the growth (PC-3 prostate) was 5.14% (active). The growth (SK-MEL-5 melanoma) was -76.6% (active), the growth (UACC-62 melanoma) was 1.4% (active) and the growth (LOX IMVI melanoma) was 14.1%. The growth (SK-MEL-28 melanoma) was 22.8%, the growth (EKVX NSCLC) was 6.7% (active) and the growth (SN12C renal) was 5.24% (active). For the same compound, the growth (UO-31 renal) was 10.5%, the growth (TK-10 renal) was 22.7% and the growth (ACHN renal) was 7.06% (active). The growth (CAKI-1 renal) was 4.29% (active), the growth (CCRF-CEM leukemia) was 13% and the growth (MOLT-4 leukemia) was 7.78% (active).

For `COc1cc(OC)c(S(N)(=O)=O)cc1C(=O)/C=C/c1ccc(Cl)cc1`, the growth (HCT-15 colon) was -41.6% (active), the growth (HT29 colon) was 6.08% (active) and the growth (SNB-75 CNS) was 27.1%. The growth (SNB-19 CNS) was 15.8%, the growth (U251 CNS) was 3.73% (active) and the growth (PC-3 prostate) was 28.2%. For the same compound, the growth (SK-MEL-5 melanoma) was 5.34% (active), the growth (UACC-62 melanoma) was 18.6% and the growth (LOX IMVI melanoma) was -50.4% (active). The growth (SK-MEL-28 melanoma) was 30.5%, the growth (EKVX NSCLC) was 29.8% and the growth (SN12C renal) was 16%. The growth (UO-31 renal) was 7.22% (active), the growth (TK-10 renal) was -5.25% (active) and the growth (ACHN renal) was 11.6%. For the same compound, the growth (CAKI-1 renal) was 21.5%, the growth (CCRF-CEM leukemia) was 1.6% (active) and the growth (MOLT-4 leukemia) was 3.62% (active).

With `CCCCCc1ccc(S(=O)(=O)Nc2cc(-c3csc(NC(=O)CN4CCN(C)CC4)n3)ccc2N2CCN(C)CC2)cc1` the growth (HCT-15 colon) was -68.4% (active), the growth (HT29 colon) was -25.3% (active) and the growth (SNB-75 CNS) was 94.7%. The growth (SNB-19 CNS) was 5.25% (active), the growth (U251 CNS) was -32.9% (active) and the growth (PC-3 prostate) was 29.6%. For the same compound, the growth (SK-MEL-5 melanoma) was -89.9% (active), the growth (UACC-62 melanoma) was -78.4% (active) and the growth (LOX IMVI melanoma) was -82.9% (active). For the same compound, the growth (SK-MEL-2 melanoma) was 37.8%, the growth (EKVX NSCLC) was 55.8% and the growth (SN12C renal) was -21.6% (active). For the same compound, the growth (UO-31 renal) was -94.2% (active), the growth (TK-10 renal) was 134% and the growth (ACHN renal) was 0.622% (active). The growth (CAKI-1 renal) was -19.8% (active), the growth (A498 renal) was 73.1% and the growth (CCRF-CEM leukemia) was 0.815% (active). For the same compound, the growth (MOLT-4 leukemia) was -18.4% (active).

In the case of `COc1c(N2CC3CCCNC3C2)c(F)cc2c(=O)c(C(=O)N/N=C/c3ccc4c(c3)OCO4)cn(C3CC3)c12` (stereo not drawn), the growth (HCT-15 colon) is reported as 3.7% (active), the growth (HT29 colon) is reported as -19.2% (active) and the growth (SNB-75 CNS) is reported as 102%. The growth (SNB-19 CNS) was 80.5%, the growth (U251 CNS) was 12.4% and the growth (PC-3 prostate) was 60.1%. The growth (SK-MEL-5 melanoma) was 22.8%, the growth (UACC-62 melanoma) was 90.7% and the growth (LOX IMVI melanoma) was -64.3% (active). The growth (SK-MEL-28 melanoma) was 96.5%, the growth (SK-MEL-2 melanoma) was 103% and the growth (SN12C renal) was 82.9%. It also gave a growth (UO-31 renal) of 64.9%, a growth (TK-10 renal) of 124% and a growth (ACHN renal) of 85.3%. The growth (A498 renal) was 105%, the growth (CCRF-CEM leukemia) was 31.7% and the growth (MOLT-4 leukemia) was 59.3%.

For `O=S(=O)(NC1c2ccccc2C[C@H]1O)c1ccc(Cl)cc1Cl` (stereo partly drawn), the growth (HCT-15 colon) was 94.6%, the growth (HT29 colon) was 109% and the growth (SNB-75 CNS) was 86.4%. It also gave a growth (SNB-19 CNS) of 96.3%, a growth (U251 CNS) of 98.7% and a growth (PC-3 prostate) of 84.1%. The growth (SK-MEL-5 melanoma) was 99.4%, the growth (UACC-62 melanoma) was 74.9% and the growth (LOX IMVI melanoma) was 93.3%. It also gave a growth (SK-MEL-28 melanoma) of 102%, a growth (SK-MEL-2 melanoma) of 101% and a growth (SN12C renal) of 96.8%. For the same compound, the growth (UO-31 renal) was 68.7%, the growth (TK-10 renal) was 119% and the growth (CAKI-1 renal) was 82.4%. The growth (A498 renal) was 103%, the growth (CCRF-CEM leukemia) was 105% and the growth (MOLT-4 leukemia) was 105%.

For `COc1ccc(-n2c(SCc3nnc(NC(=O)c4ccc(Br)cc4)s3)nc3cc(OC)c(OC)cc3c2=O)cc1`, the growth (HCT-15 colon) was 85.1%, the growth (HT29 colon) was 104% and the growth (SNB-75 CNS) was 93.4%. The growth (SNB-19 CNS) was 89.6%, the growth (U251 CNS) was 86.3% and the growth (PC-3 prostate) was 87.9%. The growth (SK-MEL-5 melanoma) was 91.8%, the growth (UACC-62 melanoma) was 91.4% and the growth (LOX IMVI melanoma) was 90.5%. It also gave a growth (SK-MEL-28 melanoma) of 88.7%, a growth (EKVX NSCLC) of 91.1% and a growth (SN12C renal) of 91%. It also gave a growth (UO-31 renal) of 84.2%, a growth (TK-10 renal) of 118% and a growth (ACHN renal) of 97.5%. It also gave a growth (CAKI-1 renal) of 83.8%, a growth (CCRF-CEM leukemia) of 90.9% and a growth (MOLT-4 leukemia) of 105%.
